Structures are written as SMILES. About 83,000 compounds went through this panel and 20% of them were active in at least one assay; those are over-represented in the sample as a whole.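 Treatment: one concentration, 48 hours, 96-well format. Scoring: percent growth, with anything below 10 considered active.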 Values without a mark were called inactive.

The subject of the assay is MDA-MB-468 breast. The experiment in a line: NCI-60 one-dose screen, 48 h (100 = growth as untreated, 0 = no growth, -100 = all killed). As to conditions: 10 µM unless noted.
Take `Fc1ccc2c(c1)c(-c1nc(-c3c[nH]c4ncccc34)cs1)cn2CCN1CCOCC1`: the growth is 43.8%.
As for `NC(Cc1ccc(O)cc1)C(=O)N/N=C/c1ccc(N(CCCl)CCCl)cc1` (stereo not given), the growth is 19.7%.
The value for `CC(=O)c1ccc(C(=O)NCC2CCC3(CC2)OOC2(CCCCC2)OO3)cc1` was 65.7%.
For the compound `CC(C)=CCC/C(C)=C/C=N\N=C(/N)N[N+](=O)[O-]`, the growth is 103%.
In the case of `CCN(CC)CCOC(=O)C(OC(C)C)(c1ccccc1)c1ccccc1`, the growth was 95.1%.

For the origin of these results see PubChem BioAssay (NCI).
